# Experimental data reported in PubChem BioAssay AID1159580 (chemical genetic matrix, 2015).
# “And” between values parts separate entries of the source, which are not always exact repeats. Equal values may be shown once. In all, about 5,500 compounds went through this assay and about 2,000 (36%) were called active. About 18% were inconclusive and are not listed. Rule as the data show it: active = normalized growth mostly below about 0.91 (no sharp cut-off); inconclusive = no clear call, values can overlap the other calls; inactive = mostly above about 0.92. This is one part of the list. A structure can be active in one record and inactive in another.
# Assay: chemical genetic growth profiling, strain panel (AID 1159580);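 also: tested at 20 µM; growth read once vehicle control cultures reached saturation at 30 °C; 1 = growth at the plate median or of vehicle wells; lower values mean less growth of the strain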
# Conditions: S. cerevisiae deletion strains, growth OD
smiles,measurement,setting,value
Cc1cc2c(C(C)C)c(O)c(O)c(C=O)c2c(O)c1-c1c(C)cc2c(C(C)C)c(O)c(O)c(C=O)c2c1O,normalized growth,"locus YJR066W, strain TOR1, stronger effect = lower value",0.993 (inactive)
same,normalized growth,"locus YJR075W, strain HOC1, stronger effect = lower value",0.907 (inactive)
same,normalized growth,"locus YKL009W, strain mrt4, stronger effect = lower value",1.52 [resistant] (active)
same,normalized growth,"locus YKL068W, stronger effect = lower value",1.04 (inactive)
same,normalized growth,"locus YKL085W, strain MDH1 (second series), stronger effect = lower value",1.08 [resistant] (active) and 1.1 [resistant] (active)
same,normalized growth,"locus YKL085W, strain MDH1, stronger effect = lower value",1.08 [resistant] (active) and 1.1 [resistant] (active)
same,normalized growth,"locus YKL160W, strain elf1, stronger effect = lower value",0.832 (active) and 0.809 (active)
same,normalized growth,"locus YKL190W, strain CNB1, stronger effect = lower value",0.663 (active) and 0.868 (active)
same,normalized growth,"locus YKR001C, strain vps1, stronger effect = lower value",0.486 (active) and 0.887 (active)
same,normalized growth,"locus YKR026C, strain gcn3, stronger effect = lower value",0.888 (active) and 0.949 (inactive)
same,normalized growth,"locus YKR091W, strain srl3, stronger effect = lower value",0.935 (inactive) and 0.943 (inactive)
same,normalized growth,"locus YLL001W, strain dnm1, stronger effect = lower value",0.724 (active) and 0.801 (active)
same,normalized growth,"locus YLL026W, stronger effect = lower value",0.904 (active) and 0.838 (active)
same,normalized growth,"locus YLL041C, strain sdh2, stronger effect = lower value",0.92 (active) and 0.959 (inactive)
same,normalized growth,"locus YLR027C, strain aat2, stronger effect = lower value",0.78 (active) and 0.81 (active)
same,normalized growth,"locus YLR039C, strain RIC1, stronger effect = lower value",0.202 (active) and 0.679 (inactive)
same,normalized growth,"locus YLR058C, strain SHM2, stronger effect = lower value",0.685 (active) and 0.764 (active)
same,normalized growth,"locus YLR102C, strain apc9, stronger effect = lower value",0.992 (inactive) and 1.01 (inactive)
same,normalized growth,"locus YLR113W, strain HOG1, stronger effect = lower value",0.952 (inactive)
same,normalized growth,"locus YLR221C, strain rsa3, stronger effect = lower value",0.751 (active) and 0.818 (active)
same,normalized growth,"locus YLR258W, strain gsy2, stronger effect = lower value",0.855 (active) and 0.839 (active)
same,normalized growth,"locus YLR262C, strain YPT6 (second series), stronger effect = lower value",0.216 (active) and 0.179 (active)
same,normalized growth,"locus YLR262C, strain YPT6, stronger effect = lower value",0.207 (active) and 0.653 (inactive)
same,normalized growth,"locus YLR268W, strain sec22, stronger effect = lower value",0.599 (active) and 0.847 (active)
same,normalized growth,"locus YLR320W, strain mms22, stronger effect = lower value",0.684 (active) and 0.651 (active)
same,normalized growth,"locus YLR330W, strain CHS5, stronger effect = lower value",0.675 (active) and 0.883 (active)
same,normalized growth,"locus YLR342W, strain FKS1 (second series), stronger effect = lower value",0.545 (active) and 0.811 (inactive)
same,normalized growth,"locus YLR342W, strain FKS1, stronger effect = lower value",0.675 (active) and 0.786 (active)
same,normalized growth,"locus YLR357W, strain rsc2, stronger effect = lower value",0.649 (active) and 0.719 (active)
same,normalized growth,"locus YLR370C, strain arc18, stronger effect = lower value",0.687 (active) and 0.765 (active)
same,normalized growth,"locus YLR371W, strain rom2, stronger effect = lower value",0.708 (active) and 0.956 (inactive)
same,normalized growth,"locus YLR384C, strain iki3, stronger effect = lower value",0.809 (active) and 0.889 (active)
same,normalized growth,"locus YLR418C, strain cdc73, stronger effect = lower value",0.486 (active) and 0.903 (inactive)
same,normalized growth,"locus YML016C, strain PPZ1, stronger effect = lower value",0.73 (active) and 0.831 (active)
same,normalized growth,"locus YML032C, strain rad52, stronger effect = lower value",0.855 (active) and 0.958 (inactive)
same,normalized growth,"locus YML120C, strain ndi1, stronger effect = lower value",0.721 (active) and 0.719 (active)
same,normalized growth,"locus YML124C, strain tub3, stronger effect = lower value",0.928 (active) and 0.994 (inactive)
same,normalized growth,"locus YMR058W, strain fet3, stronger effect = lower value",0.101 (active) and 0.125 (active)
same,normalized growth,"locus YMR078C, strain ctf18, stronger effect = lower value",0.974 (inactive) and 0.987 (inactive)
same,normalized growth,"locus YMR125W, strain sto1, stronger effect = lower value",0.824 (active) and 0.908 (inactive)
same,normalized growth,"locus YMR129W, stronger effect = lower value",0.878 (active) and 0.941 (inactive)
same,normalized growth,"locus YMR205C, strain PFK2, stronger effect = lower value",0.63 (active) and 0.655 (active)
same,normalized growth,"locus YMR223W, strain ubp8, stronger effect = lower value",0.796 (active) and 0.898 (active)
same,normalized growth,"locus YMR231W, strain pep5, stronger effect = lower value",0.434 (active) and 0.295 (active)
same,normalized growth,"locus YMR307W, strain GAS1, stronger effect = lower value",0.354 (active) and 0.699 (inactive)
